Screening data deposited in PubChem by National Center for Advancing Translational Sciences (NCATS).
D3 antag: antagonists of human D3 dopamine receptor; actives 2.5% (n = 360,000); D3R cells, DiscoveRx beta-arrestin luminescence, antagonist mode; stronger effect = lower value; max response, negative = inhibition, %; in the data active means max response below about -50%; inconclusive means no clear call, values can overlap the other calls; further: on the % scale 0 is the no-effect control and ±100 the full control effect
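Cells plated overnight at 1500 cells/well, then exposed to library compounds with dopamine controls for 90 minutes at 37 degrees C. DiscoveRx reagent added for 30–60 minutes at room temperature; luminescence read, quantitative HTS format.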
RGS4 inh: blocks human RGS4-accelerated GTP hydrolysis | P49798 | Transcreener GDP fluorescence polarization, RGS4-accelerated GTP hydrolysis | Potency, µM (top dose mostly 114 µM), without a hit: top-dose activity change, negative = inhibition, actives largely listed as inhibitors | actives 0.039% (n = 390,000) | AID 504845; active means well fitted inhibition curve with a large enough effect; inconclusive means small, poorly fitted or top-dose-only effect; inactive means no such curve, though single readings can be large or run the other way; further: potency means the concentration at half of the fitted maximal effect; on the % scale 0 is the no-effect control and ±100 the full control effect; nearly all actives have a fitted effect of over 75% in size
Target sequence (P49798 whole entry, looked up): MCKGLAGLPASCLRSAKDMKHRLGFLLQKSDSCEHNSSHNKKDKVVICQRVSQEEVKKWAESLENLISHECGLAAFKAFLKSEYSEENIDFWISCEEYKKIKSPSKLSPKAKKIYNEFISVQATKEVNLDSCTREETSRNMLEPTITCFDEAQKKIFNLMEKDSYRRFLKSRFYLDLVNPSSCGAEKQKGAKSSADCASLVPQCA
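MLSMR compounds (23 nl, pin-transferred) preincubated 10 min at room temperature with a 500nM (2x) first reagent, then RGS4 at 900nM (2x) plus Transcreener GDP mix added; fluorescence polarization (620/688 nm) read before and after 90 min at 30 °C.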
DRD3 agonist: activates the human D3 dopamine receptor; D3R DiscoveRx beta-arrestin cells, luminescence, 90 min; max activation, %; actives 0.58% (n = 410,000); in the data active means max activation above about 30%; further: 0% is about no effect
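Cells at 1500/well, incubated overnight, then treated with pinned compounds (dopamine as control) for 90 min at 37 degrees C. DiscoveRx reagent added for 30 - 60 minutes at room temperature; luminescence read.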
uPA surface inh: inhibitors of cell surface uPA generation; cell surface uPA generation assay, qHTS; Potency, µM (doses to about 38.3 µM), for inactives: at the highest dose activity change, negative = inhibition, most hits filed as inhibitors; actives 0.31% (n = 330,000); active means well fitted inhibition curve with a large enough effect; inconclusive means small, poorly fitted or top-dose-only effect; inactive means no such curve, though single readings can be large or run the other way; tested in mouse RAW 264.7 cells; further: potency means the concentration at half of the fitted maximal effect; on the % scale 0 is the no-effect control and ±100 the full control effect; nearly all actives have a fitted effect of over 55% in size
Active calls of the source: *; ? = inconclusive; nt = no result given; [ ] = remark or other dose. Most compounds without a hit are left out; they make up all but 3.1% or so of the library.

SMILES	D3 antag	RGS4 inh	DRD3 agonist	uPA surface inh
CCN(CC)CCn1c(NC(=O)c2ccc(C)cc2)nc2ccccc21	-50.1*	23.4%	-27.5	-2.9%
Cn1c(CN2CCN(CC#N)CC2)c(C#N)c2ccccc21	-12.9	-0.2%	-1.1	2.0%
CCc1ccc(NC(=O)Cn2c(SCc3ccc(C)cc3)nc3ccncc32)cc1	nt	16.8%	nt	nt
Cc1ccnc(NC(=O)c2ccccc2NC(=O)c2ccc(Cl)cc2Cl)c1	59.1	-30.0%	0.1	2.82µM*
COc1ccc(NC(=O)Nc2cccs2)cc1Cl	-62.7*	0.3%	-1.1	-28.8%
O=[N+]([O-])c1cc(Br)ccc1NS(=O)(=O)c1ccccc1	-9.7	2.4%	2.2	0.9%
CC(C(=O)NC(C)(C)C)N(C(=O)CS(=O)CC(=O)Nc1ccc(F)cc1)C1CCCC1 (configuration not stated)	10.6	-20.3%	36.8*	10.3%
COc1cccc(OC)c1OCCN1CCCC1	-4.7	-5.9%	-0.7	-2.1%
CCCN(CCC)CCCNC(=O)c1cc2cc3ccc(OC)cc3nc2o1	?	-25.1%	11.4	-0.5%
CCOC(=O)c1cnc2ccc(OC)cc2c1Nc1ccc2c(c1)OCCO2	-70.1*	0.4%	0.1	-8.3%
CN(C)CCOc1cccc(Cl)c1	?	8.8%	-5.4	5.8%
Cc1cc(OCC(=O)N(Cc2sccc2C)C2CCS(=O)(=O)C2)ccc1Cl (configuration not stated)	nt	8.9%	8.7	nt
CCS(=O)(=O)N1CCC(C(=O)NCCCN2CCN(c3ccccc3F)CC2)CC1	-52.2*	4.6%	39.6*	0.1%
S=c1c2c(nc3nc[nH]n13)CCC2	-24.6	19.8%	-9.6	17.2%
CCOc1ccc(OCC)c(NC(=O)C2CCCN(S(=O)(=O)c3cc(Br)cc4c3N(C(=O)CC)CC4)C2)c1 (configuration not stated)	nt	-25.9%	-6.2	nt
O=c1oc2ccc(Br)cc2cc1-c1nc2c(s1)CCc1ccccc1-2	nt	-13.6%	nt	nt
COc1cc(Cl)c(C)cc1NC(=O)CSc1cc(-c2ccccc2)nc(C)n1	nt	6.3%	16.4	nt
COc1ccccc1CNc1ncnc2onc(-c3ccc(F)cc3)c12	nt	-1.4%	-8.7	nt
Cc1ccccc1OCc1n[nH]c(=S)n1-c1cccc(Cl)c1	-4.7	-38.5%	-2.9	11.6%
CCC(Cc1ccccc1)NC(=O)Cn1ncc2c3ccccc3n(Cc3ccccc3)c2c1=O (configuration not stated)	nt	-9.8%	-8.2	nt
O=C(c1ccco1)N1CCN(Cc2nnc(-c3cccc(Cl)c3)o2)CC1	-6.7	1.8%	36.9*	0.3%
COc1ccccc1N(C(=O)Cn1nnc(-c2ccc(C)o2)n1)C(C(=O)NC1CCCC1)c1ccncc1 (configuration not stated)	-53.1*	8.9%	-18.3	0.5%
Cc1ccc(CN2CCN(/N=C/c3ccc(O)c(O)c3)CC2)cc1	-63.6*	-32.7%	-12.8	?
CSc1ccc2c(c1)N(CCC1CCCCN1C)c1ccccc1S2 (configuration not stated)	-88.9*	0.8%[56.9 µM]	-81.5	?
CC(NC(=O)Nc1cc(Cl)ccc1Cl)c1c(-n2cccc2)sc2c1CCCC2 (configuration not stated)	nt	-3.5%	4.2	nt
SMILES	D3 antag	RGS4 inh	DRD3 agonist	uPA surface inh
COc1cccc(OC)c1OCCNCC1COc2ccccc2O1 (configuration not stated)	-93.7*	16.7%[56.9 µM]	-84.0	3.6%
COc1cc2[nH]c(=O)c(C(=O)NCCCN3CCCCC3)c(O)c2cc1OC	-56.9*	-11.4%	-5.2	4.6%
CCOC(=O)CCc1c(C(=O)OCC)[nH]c(CC)c1C(=O)OCc1ccccc1	26.7	4.1%	31.4*	5.9%
CCOC(=O)CCn1c(=O)c2cccn2c2cccnc21	nt	-17.3%	2.6	nt
c1ccc2c(c1)CCc1ccccc1C2=C1CCNCC1	-85.1*	-19.0%	-13.6	-0.4%
CC1CCc2c(sc3nnn(CC(=O)Nc4cccc(C(F)(F)F)c4)c(=O)c23)C1 (configuration not stated)	nt	5.9%	-3.3	nt
CCn1c(C)c(CS(=O)(=O)c2ccccc2)[nH]c1=O	-71.0*	-47.9%	-12.1	-14.3%
Oc1ccc2c(ccc3[nH]cnc32)c1	-13.9	7.9%	-4.5	3.0%
C=CCNCCOc1cccc(Br)c1	-76.1*	6.0%	-22.3	-2.0%
Cn1nnnc1Sc1ncnc2scc(-c3cccc(Br)c3)c12	nt	-7.0%	nt	8.91µM*
Cc1nn(CCC(=O)NCc2ccc(N(C)C)cc2)c(=O)c2nn(-c3ccccc3)c(C)c12	0.8	-14.4%[56.9 µM]	-1.1	5.1%
O=C(Nc1nc2ccccc2n1Cc1ccc(Cl)cc1)c1ccco1	-60.0*	20.0%	-1.8	-9.8%
Clc1ccc2nc(-c3cccc(SC4CCCCC4)c3)c(NCc3ccccc3)n2c1	10.5	-19.1%	12.3	-4.5%
CCOC(=O)C1CCC(CN(Cc2ccc(OC)cc2)S(=O)(=O)c2ccc(F)c(C(=O)Nc3c(C)cccc3C)c2)CC1 (configuration not stated)	nt	0.5%	-2.9	nt
